# Laboratory results as given in PubChem BioAssay (NCI).
# The panel holds about 83,000 compounds, 20% with a hit somewhere; the sample as a whole holds those more often.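 Each cell line was grown in a 96-well plate and treated with one concentration of compound for 48 hours. Values below 10 were considered active.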 Active and inactive are the calls of the source.
# Test system: MOLT-4 leukemia
# Test: NCI-60 one-dose screen, 48 h (100 = growth as untreated, 0 = no growth, -100 = all killed)
# Details: 10 µM unless noted
row,Compound,growth
1,O=C1NCN(c2ccccc2)C12CCN(CCCC(c1ccc(F)cc1)c1ccc(F)cc1)CC2,34.3% (inactive)
2,N#Cc1cnc2cc(OC[C@H](O)CO)c(NC(=O)CC3CSSC3)cc2c1Nc1ccc(OCc2cccc(F)c2)c(Cl)c1,-90.1% (active)
3,COc1ccc(OC)c2c1[nH]c(=O)c1c3ccccc3cn21,-15.7% (active)
4,COc1cc(C2CC(=O)Nc3c2cc(Br)c2ccccc32)cc(Br)c1OC (centres undefined),30.9% (inactive)
5,COC(=O)CCC1=C(C)/C(=C/c2[nH]c(-c3ccc[nH]3)cc2OC)N=C1C,-28.3% (active)

# Test system: SR leukemia
# Test: as above
# Details: 10 µM unless noted
row,Compound,growth
1,O=[N+]([O-])c1ccc(N/N=C/c2c(O)ccc3ccccc23)nc1,14.1% (inactive)
2,COc1cc(/C=C/c2nnc(-c3cc(-c4ccccc4)n[nH]3)o2)cc(OC)c1OC,86.4% (inactive)
3,COc1cc2c(-c3nc4cc(Cl)c(F)cc4s3)cc(=O)oc2c(C)c1OC,-53.9% (active)
4,COc1cccc(-c2nnc(N)o2)c1,124% (inactive)
5,CSc1nc2c(c(=O)n1C)C(c1ccccc1)C1=C(N2)/C(=C/c2ccccc2)CCC1 (centres undefined),-14.2% (active)
6,CCOC(=O)c1c(NC(=O)C2CCCCC2C(=O)O)sc2c1CCCC2 (centres undefined),111% (inactive)
7,C[N+]1(CCC[N+]2(C)C[C@@H]3[C@H](C2)[C@@H]2C=C[C@H]3C2)CCOCC1 (some centres undefined),110% (inactive)
8,O=C(CCc1nnc(SCc2ccccc2)s1)c1nc2ccccc2[nH]1,74.4% (inactive)
9,c1csc([C@@H]2C[C@@H]3Cc4ccc5ccccc5c4N2O3)c1,95.1% (inactive)
10,O=C1/C(=C/c2ccc([N+](=O)[O-])s2)Oc2ccc(Br)cc21,7.74% (active)
11,CCCCCCC(C)(O)c1ccccc1 (centres undefined),97.6% (inactive)
12,CCOC(Cc1c(N)[nH]c(=S)[nH]c1=O)OCC,90.8% (inactive)
13,CCN1C2=C(SC(=S)C1=C1SC(C(=O)OC)=C(C(=O)OC)S1)SC(=Nc1ccc(OC)cc1)C2=O,19.2% (inactive)
14,CCOc1nc(-c2ccccc2)cc2c(O)c(-c3nnco3)[nH]c(=O)c12,21.3% (inactive)
15,COc1cccc2c1O/C(=C\c1c([N+](=O)[O-])ncn1C)C2=O,62.8% (inactive)
16,CCCc1cc(=O)n2c(C(=O)Nc3ccccc3OC)c(C(=O)Nc3ccc(F)cc3)sc2n1,9.34% [30 µM] (active)
17,CCOC(=O)C(C(C)=O)c1nc2sc3cc(Cl)ccc3n2c(=N)c1C#N (centres undefined),60.3% (inactive)

row,Compound,growth
1,COc1ccc2nccc(/C=C/c3ccnc4ccc(OC)cc34)c2c1,21.4% (inactive)
2,COc1ccc(-c2c(-c3cc(OC)c(OC)c(OC)c3)noc2N)cc1,8.86% (active)
3,COc1ccc(-c2cc(C(=O)Nc3nc4cc(C)c(C)cc4s3)nc3cc(-c4ccccc4)nn23)cc1OC,62.8% (inactive)
4,COc1ccc(-c2cc(Cc3cccs3)c(=O)n(Cn3ccc4ccccc43)n2)cc1,87% (inactive)
5,COc1ccc(-c2cc(Cc3cccs3)c(=O)n(Cn3cncn3)n2)cc1,84% (inactive)
6,Cn1c(=O)c2c(nc(Br)n2CCC(=O)Nc2ccc(F)cc2)n(C)c1=O,107% (inactive)
7,COc1ccc(/C=C/C(=O)Nc2cccnc2Nc2ccc(F)cc2)cc1,88.7% (inactive)
8,O=C1NCC(Nc2ccc(Br)cc2Cl)C(=O)N1 (centres undefined),101% (inactive)
9,CC/C=C\C=C/C(=O)N/C=C/CC1Cc2cccc(O)c2C(=O)O1 (centres undefined),-67.6% (active)
10,Cc1cc(C)c2c(c1)N1OC(C2)C[C@H]1/C=C/c1ccccc1 (some centres undefined),83.2% (inactive)
11,Cc1cc(=O)n2n1-c1ccc(Cl)cc1NC(=O)C2,110% (inactive)
12,O=C1/C(=C/c2ccc([N+](=O)[O-])o2)Oc2ccc(Br)cc21,8.8% (active)
13,O=C1NCN(c2ccccc2)C12CCN(CCCC(c1ccc(F)cc1)c1ccc(F)cc1)CC2,8.54% (active)
14,N#Cc1cnc2cc(OC[C@H](O)CO)c(NC(=O)CC3CSSC3)cc2c1Nc1ccc(OCc2cccc(F)c2)c(Cl)c1,-72.6% (active)
15,COc1ccc(OC)c2c1[nH]c(=O)c1c3ccccc3cn21,-6.08% (active)
16,COc1cc(C2CC(=O)Nc3c2cc(Br)c2ccccc32)cc(Br)c1OC (centres undefined),-53.1% (active)
17,COC(=O)CCC1=C(C)/C(=C/c2[nH]c(-c3ccc[nH]3)cc2OC)N=C1C,-32.1% (active)
